Results taken from PubChem BioAssay AID2783 (National Center for Advancing Translational Sciences (NCATS), 2010).
Inconclusive results are not listed. Active and inactive are the calls of the source. The call rests on the fitted dose curve; in most records, active means well fitted inhibition curve with a large enough effect in the polarisation, with a control signal flat (not every such curve was filed as active); inconclusive means small, poorly fitted or top-dose-only effect, or effect the other way, or a change in a side signal; inactive means no such curve, though single readings can be large or run the other way; the % refers to the polarisation. Where a SMILES comes first, the peptide text is derived from it. Bridges are numbered along the chain shown (N, C = ends). [ ]: non-standard residue; d: D form. The star is where a group is joined. ξ: configuration not given here. Octanoyl(6-Me) = CCC(C)CCCCC(=O)*; ξThr(3R) = C[C@@H](O)C(N)C(=O)O; dDab = NCC[C@@H](N)C(=O)O; Dab = NCC[CH](N)C(=O)O

Target: Histone-lysine N-methyltransferase 2A (Homo sapiens) (UniProt Q03164)
Assay: Confirmation of Inhibitors Targeting the Menin-MLL Interaction in MLL Related Leukemias: Competition With Fluorescein Labeled MLL-derived Peptide
Conditions: Fluorescence polarization, fluorescein-MLL peptide displacement from menin
Description: qHTS Assay for Inhibitors Targeting the Menin-MLL Interaction in MLL Related Leukemias
NIH Chemical Genomics Center [NCGC]
NIH Molecular Libraries Probe Centers Network [MLPCN]
Assay Submitter (PI): Jolanta Grembecka, Tomasz Cierpicki, University of Virginia
Translocations of the MLL (Mixed Lineage Leukemia) gene are frequently found in human leukemias affecting both children and adults. Fusion of MLL to one of more than 60 genes results in generation of oncogenic proteins upregulating Hox genes, which are vital to blood cell development. Patients harboring fusion of the MLL gene suffer from aggressive leukemias and respond poorly to available therapies. All of the oncogenic fusion proteins have a preserved N-terminal fragment of MLL that has been identified to interact with menin. It has been recently discovered that association with menin is critical to the leukemogenic activity of the MLL fusion oncoproteins. Selective targeting of the menin-MLL interaction could provide an attractive therapeutic approach to develop novel drugs for MLL-related leukemias. Small molecules blocking the menin-MLL interaction should reverse the oncogenic potential of MLL fusion proteins.
We have developed and optimized a fluorescence polarization-based assay for the identification of Menin-MLL inhibitors. The assay was run employing two different MLL-derived peptides. The present assay uses a 12 amino acid peptide labeled with fluorescein at its N-terminus. This peptide consists of the menin high affinity binding motif from MLL and is potently bound by menin. Another peptide with a mutated sequence, labeled with Texas Red, was used in parallel as a less stringent screen for inhibitors.
The present assay was run to confirm the activity of hits from the primary screen.
The Menin protein, the MLL-wild type (w.t.) derived peptide (N-terminal 12 amino acids), the MLL-derived peptide labeled with Texas Red and the MLL-w.t. peptide labeled with Fluorescein were kindly supplied by laboratory of Dr. Jolanta Grembecka, University of Virginia. All protein and peptide solutions were stored in single use aliquots at -80C. The Eu3+ Cyrptate-conjugated mouse monoclonal antibody anti-6 Histidine (Eu3+-AB) and the Streptavidin-XL665 conjugate (XL665) were purchased from Cisbio International (Bedford, MA). All antibody and XL665 conjugate solution stocks were stored in single use aliquots at -20C. The Buffer components for all assays were purchased from Sigma-Aldrich (St. Louis, MO) and Invitrogen (Carlsbad, CA).
1. FP reaction buffer: 50 mM Tris-HCl pH 7.5, 50 mM NaCl, 1mM DTT.
Before use, 0.05% BSA is added.
2. Menin protein, MLL-w.t. labeled with fluorescein, MLL-mutant peptide labeled with texas red.
Stored in singe use aliquots at -80C.
3. MLL-w.t. unlabeled peptide as positive control: 10 uM final in FP buffer.
1. Prepare Menin at 200 nM, MLL-w.t.-fluorescein at 25 nM, and MLL-mutant-texas red at 50 nM mixture in FP buffer.
2. Prepare Menin at 200 nM, MLL-w.t.-fluorescein at 25 nM, MLL-mutant-texas red at 50 nM, and 10 uM MLL-w.t. unlabeled mixture in FP buffer.
3. Prepare MLL-w.t.-fluorescein at 25 nM and MLL-mutant-texas red at 50 nM mixture in FP buffer.
3. Dispense 4 ul per well of reagent in step 1 in columns 2, 4 - 48 in a black 1536 well plate, dispense 4 ul per well of reagents from steps 2 and 3 in columns 1 and 3 respectively. Incubate plate at ambient for 15 minutes.
4. Transfer 23 nl per well of compound to plate and incubate at ambient for 1 hr.
5. Read fluorescence polarization for each label using the PerkinElmer Envision.
Envision protocol for fluorescein: FITC FP Dual Enh Mirror, Excitation filter 480, Emission filter (1) P-pol 535, Emission filter (2) S-pol 535
Envision protocol for texas red: FP Dual Enh Mirror, Excitation filter 555, Emission filter (1) P-pol 632, Emission filter (2) S-pol 632
Potency means the concentration at half of the fitted maximal effect.

Histone-lysine N-methyltransferase 2A (Homo sapiens), sequence (Q03164 whole entry, looked up): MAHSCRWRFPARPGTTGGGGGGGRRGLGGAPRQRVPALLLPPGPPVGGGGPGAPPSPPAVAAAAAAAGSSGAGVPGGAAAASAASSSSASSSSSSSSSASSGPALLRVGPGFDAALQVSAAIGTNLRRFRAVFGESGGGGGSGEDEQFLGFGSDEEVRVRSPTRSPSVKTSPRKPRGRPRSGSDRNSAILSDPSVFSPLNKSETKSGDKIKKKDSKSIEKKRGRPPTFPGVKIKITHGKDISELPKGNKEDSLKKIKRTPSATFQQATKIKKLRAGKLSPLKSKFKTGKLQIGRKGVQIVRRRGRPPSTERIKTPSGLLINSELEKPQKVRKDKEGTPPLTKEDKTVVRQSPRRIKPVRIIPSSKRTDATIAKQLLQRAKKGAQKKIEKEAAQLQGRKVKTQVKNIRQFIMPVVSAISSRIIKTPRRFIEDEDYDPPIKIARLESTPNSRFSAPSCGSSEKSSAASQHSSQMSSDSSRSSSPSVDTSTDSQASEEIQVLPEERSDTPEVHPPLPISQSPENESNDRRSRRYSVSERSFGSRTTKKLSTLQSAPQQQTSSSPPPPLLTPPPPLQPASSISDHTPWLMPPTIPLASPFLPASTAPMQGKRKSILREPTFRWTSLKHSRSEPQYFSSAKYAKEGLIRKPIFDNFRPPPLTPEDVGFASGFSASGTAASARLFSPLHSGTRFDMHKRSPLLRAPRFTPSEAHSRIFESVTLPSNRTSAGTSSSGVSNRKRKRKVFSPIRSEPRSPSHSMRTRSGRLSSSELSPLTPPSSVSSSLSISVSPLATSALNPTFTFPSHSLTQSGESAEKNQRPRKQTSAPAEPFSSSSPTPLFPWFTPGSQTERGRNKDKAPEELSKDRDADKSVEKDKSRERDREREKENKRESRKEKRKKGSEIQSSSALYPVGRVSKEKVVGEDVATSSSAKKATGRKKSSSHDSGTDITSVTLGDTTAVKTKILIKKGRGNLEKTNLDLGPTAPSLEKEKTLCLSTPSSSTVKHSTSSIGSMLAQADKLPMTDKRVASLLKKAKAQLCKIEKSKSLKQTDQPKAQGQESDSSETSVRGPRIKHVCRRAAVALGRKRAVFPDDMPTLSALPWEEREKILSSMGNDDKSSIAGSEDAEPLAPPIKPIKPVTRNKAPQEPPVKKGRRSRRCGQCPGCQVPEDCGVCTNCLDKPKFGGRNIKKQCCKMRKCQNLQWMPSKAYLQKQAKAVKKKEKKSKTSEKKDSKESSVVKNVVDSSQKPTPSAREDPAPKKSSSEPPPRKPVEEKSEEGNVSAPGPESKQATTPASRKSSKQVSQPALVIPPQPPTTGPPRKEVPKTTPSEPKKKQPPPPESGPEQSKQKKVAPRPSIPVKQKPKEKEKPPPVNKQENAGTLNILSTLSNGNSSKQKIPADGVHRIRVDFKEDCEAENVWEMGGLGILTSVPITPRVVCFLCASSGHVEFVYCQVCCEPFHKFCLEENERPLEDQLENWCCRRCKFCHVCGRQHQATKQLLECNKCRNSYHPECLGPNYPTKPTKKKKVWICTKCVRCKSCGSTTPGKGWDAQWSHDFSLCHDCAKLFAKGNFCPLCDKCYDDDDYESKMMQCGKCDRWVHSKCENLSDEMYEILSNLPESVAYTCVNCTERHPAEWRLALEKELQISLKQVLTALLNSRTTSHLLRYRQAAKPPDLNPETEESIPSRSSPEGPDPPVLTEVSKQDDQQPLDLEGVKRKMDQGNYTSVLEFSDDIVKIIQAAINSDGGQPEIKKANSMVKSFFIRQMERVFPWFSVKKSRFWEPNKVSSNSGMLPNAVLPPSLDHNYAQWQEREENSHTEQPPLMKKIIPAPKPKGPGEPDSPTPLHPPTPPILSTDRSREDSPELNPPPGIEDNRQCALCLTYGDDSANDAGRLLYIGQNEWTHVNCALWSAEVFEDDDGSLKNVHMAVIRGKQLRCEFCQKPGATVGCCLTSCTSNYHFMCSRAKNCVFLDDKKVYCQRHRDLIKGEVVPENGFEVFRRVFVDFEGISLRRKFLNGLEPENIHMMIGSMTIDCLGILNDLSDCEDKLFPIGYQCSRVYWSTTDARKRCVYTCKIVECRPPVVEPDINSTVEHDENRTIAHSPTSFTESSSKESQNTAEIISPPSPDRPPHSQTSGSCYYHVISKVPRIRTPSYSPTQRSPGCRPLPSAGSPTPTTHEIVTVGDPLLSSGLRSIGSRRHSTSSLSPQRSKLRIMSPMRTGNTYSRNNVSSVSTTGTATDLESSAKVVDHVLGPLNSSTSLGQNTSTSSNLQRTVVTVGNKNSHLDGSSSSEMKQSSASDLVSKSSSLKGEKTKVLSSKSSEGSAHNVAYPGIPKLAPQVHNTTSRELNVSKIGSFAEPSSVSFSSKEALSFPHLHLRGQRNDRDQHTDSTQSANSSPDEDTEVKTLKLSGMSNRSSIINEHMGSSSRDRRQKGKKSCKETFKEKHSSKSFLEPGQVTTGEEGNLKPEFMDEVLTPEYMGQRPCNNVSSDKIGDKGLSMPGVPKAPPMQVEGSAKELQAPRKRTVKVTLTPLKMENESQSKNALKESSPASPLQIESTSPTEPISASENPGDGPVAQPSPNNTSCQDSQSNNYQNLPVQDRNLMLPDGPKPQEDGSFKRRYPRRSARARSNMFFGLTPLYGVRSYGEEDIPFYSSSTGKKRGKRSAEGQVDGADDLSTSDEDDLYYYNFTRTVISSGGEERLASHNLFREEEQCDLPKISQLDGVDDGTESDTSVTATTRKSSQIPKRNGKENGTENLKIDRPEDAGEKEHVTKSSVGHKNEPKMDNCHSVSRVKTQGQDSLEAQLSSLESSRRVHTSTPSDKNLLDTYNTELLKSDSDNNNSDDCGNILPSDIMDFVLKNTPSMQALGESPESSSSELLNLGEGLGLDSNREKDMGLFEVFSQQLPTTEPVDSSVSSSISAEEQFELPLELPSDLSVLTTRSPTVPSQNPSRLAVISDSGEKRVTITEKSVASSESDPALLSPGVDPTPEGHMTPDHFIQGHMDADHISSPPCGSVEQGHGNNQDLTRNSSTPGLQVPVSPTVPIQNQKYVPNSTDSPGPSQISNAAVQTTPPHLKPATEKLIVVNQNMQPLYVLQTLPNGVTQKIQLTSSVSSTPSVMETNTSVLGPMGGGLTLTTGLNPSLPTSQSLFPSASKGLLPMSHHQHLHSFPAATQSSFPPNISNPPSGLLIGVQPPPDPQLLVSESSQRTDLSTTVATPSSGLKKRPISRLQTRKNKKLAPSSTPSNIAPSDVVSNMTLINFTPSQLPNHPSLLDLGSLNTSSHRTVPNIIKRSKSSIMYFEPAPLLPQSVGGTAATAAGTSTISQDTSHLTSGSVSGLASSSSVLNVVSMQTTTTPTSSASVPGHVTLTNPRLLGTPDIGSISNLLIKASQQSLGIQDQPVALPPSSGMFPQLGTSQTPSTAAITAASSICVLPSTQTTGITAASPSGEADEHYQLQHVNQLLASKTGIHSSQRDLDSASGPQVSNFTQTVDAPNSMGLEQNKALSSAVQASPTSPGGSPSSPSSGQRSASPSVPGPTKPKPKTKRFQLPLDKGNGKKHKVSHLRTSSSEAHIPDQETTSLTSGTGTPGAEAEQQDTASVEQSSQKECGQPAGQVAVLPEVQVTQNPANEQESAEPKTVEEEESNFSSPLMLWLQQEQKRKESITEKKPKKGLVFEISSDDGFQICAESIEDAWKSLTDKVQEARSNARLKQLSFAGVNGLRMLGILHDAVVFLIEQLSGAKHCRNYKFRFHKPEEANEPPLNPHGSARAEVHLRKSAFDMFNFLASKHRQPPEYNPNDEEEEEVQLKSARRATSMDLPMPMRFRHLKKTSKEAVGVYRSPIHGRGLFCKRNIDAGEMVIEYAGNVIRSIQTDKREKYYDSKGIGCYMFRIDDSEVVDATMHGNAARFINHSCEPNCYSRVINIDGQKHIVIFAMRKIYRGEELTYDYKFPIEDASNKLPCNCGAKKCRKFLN

Potency, active:
CNC[C@H](CC1CCCCC1)NC[C@H](Cc1ccccc1)NCCC12CC3CC(CC(C3)C1)C2 79.4 µM, CC(=O)NC1C(=O)N(CCN2CCOCC2)c2ccc(C)cc21 (configuration not stated) 79.6 µM, CCCC(c1nnnn1Cc1ccco1)N1CCN(C2CCCC2)CC1 (configuration not stated) 126 µM, COC(=O)[C@H](C)NC(=O)c1cc2c(cn1)[nH]c1ccccc12 50.2 µM, N=C1c2ccccc2CN1c1ccc(N2CCOCC2)c(S(=O)(=O)Nc2ccc(Cl)cc2)c1 71 µM, COc1ccc(Cn2nnnc2C(c2ccc3ncccc3c2)N2CCN(C3CCCCC3)CC2)cc1 (configuration not stated) 200 µM, COc1ccccc1NS(=O)(=O)c1cc(N2Cc3ccccc3C2=N)ccc1N1CCOCC1 71 µM, O=C(C[N+]12CC[N+](CC(=O)c3ccc(F)cc3)(CC1)CC2)c1ccc(F)cc1 79.4 µM, NC(=O)[C@@H]1CCCNc2c(I)cc([N+](=O)[O-])cc2C(=O)N[C@@H](CCCN=C(N)N)C(=O)N[C@@H](CCCN=C(N)N)C(=O)N1 251 µM, C[C@H](NC(=O)c1cc2c(cn1)[nH]c1ccccc12)C(=O)O 71 µM, CCC[n+]1c2ccccc2cc2ccccc21 63.2 µM, NC(=NCCCCCCN=C(N)/N=C(\N)Nc1ccc(Cl)cc1)/N=C(\N)Nc1ccc(Cl)cc1 141 µM, Cc1cc2c(N)cccc2nn1 141 µM, CC1(C)CN=C(N2CCN(c3ncnc4sc5c(c34)CCCC5)CC2)S1 22.4 µM, CCC(C)CCCCC(=O)N[C@@H](CCN)C(=O)N[C@H](C(=O)N[C@@H](CCN)C(=O)N[C@H]1CCNC(=O)C([C@@H](C)O)NC(=O)[C@@H](CCN)NC(=O)[C@H](CCN)NC(=O)[C@H](CC(C)C)NC(=O)[C@@H](CC(C)C)NC(=O)[C@H](CCN)NC1=O)[C@@H](C)O (stereo partly drawn) ({Octanoyl(6-Me)}-[Dab]T[Dab][Dab][Dab][dL]L[Dab][dDab][ξThr(3R)]; lactam 4-C) 12.6 µM, Cc1sc2ncnc(NC3CCN(Cc4ccccc4)CC3)c2c1C 63.1 µM, CCCC[n+]1c2ccccc2cc2ccccc21 63.2 µM, CCC(C)CCCCC(=O)NC(CCN)C(=O)NC(C(=O)NC(CCN)C(=O)NC1CCNC(=O)C(C(C)O)NC(=O)C(CCN)NC(=O)C(CCN)NC(=O)C(CC(C)C)NC(=O)C(Cc2ccccc2)NC(=O)C(CCN)NC1=O)C(C)O (configuration not stated) ({Octanoyl(6-Me)}-[Dab]T[Dab][Dab][Dab]FL[Dab][Dab]T; lactam 4-C; configuration not given here) 10 µM, CCC(c1nnnn1Cc1ccc(F)cc1)N1CCN(C2CCCCC2)CC1 (configuration not stated) 126 µM, c1cc(CN2CCCNCCNCCCNCC2)ccc1CN1CCCNCCNCCCNCC1 31.6 µM, CCOc1cc(CNCCc2ccc(S(N)(=O)=O)cc2)ccc1OCc1ccccc1 126 µM, CCc1cc2c(N3CCN(C(=O)c4ccco4)CC3)ncnc2s1 63.1 µM
